# Pf growth 48h – Primary qHTS for delayed death inhibitors of the malarial parasite plastid, 48 hour incubation; P. falciparum luciferase growth in erythrocytes, 48 h; Potency, µM (top dose mostly 28.7 µM), inactives show top-dose activity change, negative = inhibition, hits mostly inhibitors; 310,000 tested, 5.9% active; AID 504832, 2011
#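 Erythrocytes infected with P. falciparum carrying an integrated firefly luciferase reporter (2% hematocrit, 0.1% parasitemia final) were exposed to compounds in RPMI 1640 with 0.5% Albumax at 37 C, 5% CO2. Growth inhibition was scored as reduced luminescence.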
# HCV inh – qHTS Assay for Inhibitors of Hepatitis C Virus (HCV); Huh7.5.1 HCVcc-Cre infection, luciferase reporter, 44 h; Potency, µM (doses to about 41.8 µM), without a hit: at the highest dose activity change, negative = inhibition, usual class: inhibitors; 340,000 tested, 3.4% active; AID 651820, 2012
#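 A cell-based infection assay in which seeded cells (1,000 per well) receive test compound after 4 h, are inoculated with HCVcc-Cre at approximately 0.5 moi, and are incubated 44 h before luminescence detection.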
# AMA1-RON2 inh – qHTS for Inhibitors of AMA1-RON; Towards Development of Antimalarial Drug Lead: Primary Screen. Plasmodium falciparum AMA1 (3D7) - RON2 peptide interaction. AlphaScreen AMA1-biotinylated RON2 peptide binding. Potency, µM (doses to about 58.2 µM), inactives show top-dose activity change, negative = inhibition, actives largely listed as inhibitors. 360,000 tested, 0.2% active;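 note: 0% = vehicle wells and -100% = peptide control; nearly all actives have a fitted effect of over 45% in size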
#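 AMA1 (3D7) with his tag at 25 nM final met compounds first, then biotinylated RON2 peptide at 25 nM; detection used donor plus acceptor beads, 10 µg/mL apiece, read by AlphaScreen after 30 min at room temperature.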
# AmpC detergent – qHTS Inhibitors of AmpC Beta-Lactamase (assay with detergent); P00811; AmpC hydrolysis of nitrocefin, absorbance 480 nm, 0.01% Triton; Potency, µM (doses to about 114 µM), for inactives: at the highest dose activity change, negative = inhibition, actives largely listed as inhibitors; 370,000 tested, 0.041% active; AID 485294, 2010;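 note: 0% = no-compound wells and -100% = no-enzyme wells; nearly all actives have a fitted effect of over 25% in size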
# Target sequence (P00811 whole entry, looked up): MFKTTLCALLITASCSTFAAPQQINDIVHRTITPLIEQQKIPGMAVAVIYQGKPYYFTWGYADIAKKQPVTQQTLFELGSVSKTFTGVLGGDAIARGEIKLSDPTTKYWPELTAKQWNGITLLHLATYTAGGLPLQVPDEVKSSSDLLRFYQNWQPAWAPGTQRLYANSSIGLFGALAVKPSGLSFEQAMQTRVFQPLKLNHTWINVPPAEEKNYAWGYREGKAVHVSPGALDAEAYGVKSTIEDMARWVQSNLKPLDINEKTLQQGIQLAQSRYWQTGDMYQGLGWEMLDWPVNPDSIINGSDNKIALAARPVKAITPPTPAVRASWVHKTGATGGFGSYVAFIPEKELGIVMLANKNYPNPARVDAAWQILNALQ
#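 AmpC (5.3 nM in the dispensed reagent) in 20 mM phosphate pH 7.0 with 0.01% (detergent screen) or 0.0001% Triton X-100 was preincubated with compounds for 15 min at room temperature. Nitrocefin was then added from an 800 uM solution, and hydrolysis was followed at 480 nm.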
# Pf growth 96h – Primary qHTS for delayed death inhibitors of the malarial parasite plastid, 96 hour incubation. AID 504834, 2011. 320,000 tested, 6.9% active. P. falciparum luciferase reporter growth, 96 h. Potency, µM (doses to about 28.7 µM), for inactives: at the top dose activity change, negative = inhibition, most hits filed as inhibitors
#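 Compounds incubated with erythrocytes infected by luciferase-expressing P. falciparum (2% hematocrit, 0.05% parasitemia final) for 96 hours, 37 C in 5% CO2. Growth inhibition scored as decreased luciferase luminescence.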
# AmpC no deterg – qHTS Inhibitors of AmpC Beta-Lactamase (assay without detergent); Potency, µM (top dose mostly 57.1 µM), for inactives: top-dose activity change, negative = inhibition, most hits filed as inhibitors; AmpC nitrocefin hydrolysis, absorbance 480 nm, 0.0001% Triton; AID 485341, 2010; P00811; 330,000 tested, 0.52% active;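 note: plate controls were no compound for no effect and no enzyme for full effect; nearly all actives have a fitted effect of over 20% in size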
#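 20 mM phosphate pH 7.0 + 0.01% (detergent screen) or 0.0001% Triton X-100; 5.3 nM AmpC reagent; cpd preinc 15 min RT; nitrocefin (800 uM stock) to start; A480 q20 s × 4 min; Activity was normalised to no-enzyme and no-compound control wells.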
# Numbers without * were called inactive; ? = inconclusive; . = no result given; [ ] = dose if it differs, or a comment. Most compounds without a hit are left out; they make up all but 11% or so of the library. Calls come from the whole dose curve; as a rule, active = well fitted curve in the direction sought with a large enough effect; inconclusive = small, poorly fitted or top-dose-only effect, or another doubt; inactive = no such curve, though single readings can be large; an effect the other way counts as inactive or inconclusive. Unless noted, % is set by controls: 0 for no effect and ±100 for the full control effect; potency is the fitted concentration of half-maximal effect.
SMILES,Pf growth 48h,HCV inh,AMA1-RON2 inh,AmpC detergent,Pf growth 96h,AmpC no deterg
CC(=O)c1ccc(Nc2cc(C)nc3c(C)cc(C)cc23)cc1,12µM*,?,-2%,3%,?,-7%
COc1ccc(C)cc1NC(=O)CCN1CCN(c2ccccc2F)CC1,?,-20%,-2%,?,?,57%
COc1cccc(CC(=O)Nc2cc(C(F)(F)F)ccc2N2CCCC2)c1,?,-28%,5%,0%,13µM*,-17%
Cc1ccc2[nH]c3c(NCc4ccccc4)ncnc3c2c1,?,7.9µM*,12%,-9%,?,-29%
Oc1c(C(Nc2cccc(C(F)(F)F)c2)c2cccnc2)ccc2cccnc12 (stereo not drawn),9.3µM*,11µM*,-34%,-3%,3.7µM*,-18%
CC(C)(C)n1nnnc1C(c1ccc(C(F)(F)F)cc1)N(Cc1ccc(F)cc1)Cc1ccco1 (stereo not drawn),1.9µM*,-13%,-5%,5%,-18%,-20%
Nc1cc[n+](CC(=O)c2ccc3c(c2)OCCO3)cc1,4.7µM*,?,3%,11%,?,-2%
CC(=O)c1c(O)cc(C)n(Cc2ccccc2)c1=O,.,?,3%,.,.,.
Cc1ccc(-c2nn(-c3ccc(F)cc3)c3c2cnc2cc(F)c(F)cc23)cc1,.,.,.,1%,.,.
O=C(O)CCCN=Cc1c(O)c2ccccc2oc1=O,5%,1%,0%,8%,10µM*,-22%
Cc1c(C(=O)N2CC(C(=O)N3CCCCC3)Oc3ccccc32)oc2ccccc12 (stereo not drawn),?,?,-8%,0%,13µM*,47%
O=[N+]([O-])c1ccc(C(c2sc3nc(-c4ccco4)nn3c2O)N2CCN(Cc3ccccc3)CC2)cc1 (stereo not drawn),.,.,.,0%,.,.
CCN(CC)c1ccc(NC(=O)COCc2cc(-c3ccc4c(c3)OCO4)on2)c(C)c1,.,.,.,-4%,.,.
CC(C)CC(C(=O)NC1CCCCC1)N(Cc1cccs1)C(=O)c1snc(C(N)=O)c1N (stereo not drawn),?,13µM*,1%,-1%,?,1%
Cn1c(=O)c2c(-c3ccccc3)n3c(c2n(C)c1=O)C(c1ccccc1[N+](=O)[O-])Nc1ccccc1-3 (stereo not drawn),.,.,.,17%,.,.
COc1cc(CN(C(=O)c2ccccc2[N+](=O)[O-])c2ccccn2)cc(OC)c1OC,.,.,.,24%,.,.
COC(=O)c1sc2cccc(F)c2c1S(=O)(=O)Nc1ccc(N(C)C)cc1,.,.,.,-1%,.,.
COc1ccc(C2c3ccc4ccccc4c3Oc3ncn(CCCO)c(=N)c32)cc1OC (stereo not drawn),?,13µM*,-11%,-5%,1.9µM*,182%
CCCc1nnc(NC(=O)Cc2coc3c(C)c(C)ccc23)s1,.,.,.,6%,.,.
Cc1ccc(C)c(N2CCN(c3nccn4nc(-c5ccc(Br)cc5)cc34)CC2)c1,.,.,.,14%,.,.
CC1CCC(N2CCNCC2)CC1 (stereo not drawn),11%,23%,-13%,7%,15µM*,-9%
CCN=c1scc(C)n1/N=C/c1cc(Br)c(O)c(OC)c1,?,?,-13%,-10%,5.9µM*,-24%
CCC(=O)N1CCN(c2ccc(NC(=S)NC(=O)COc3ccccc3)cc2)CC1,-10%,-3%,20%,3%,15µM*,110%
O=C1CN(C(=O)COC(=O)CCS(=O)(=O)c2ccccc2Cl)c2ccccc2N1,.,11%,12%,.,.,-21%

# Source: PubChem (National Center for Advancing Translational Sciences (NCATS))
